Source: the supplement of paper PMC9694430

Experiments:
Assay in all cases: thermal shift delta Tm vs DMSO control; higher = stronger stabilization (binding)
Conditions in all cases: 12.5 µM; protein concentration 2 µM
LOC_OS01G57100-cb003 = tested on: LOC_OS01G57100-cb003
How it was run: (§1)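 The melting temperature shift given here is a triplicate mean, measured against protein that received only DMSO. Melting temperatures came from Boltzmann fits of differential scanning fluorimetry data on E. coli-expressed, purified rice kinase domain constructs. Each 19.5 μl well contained 2 μM kinase, 100 mM potassium phosphate pH 7.5, 150 mM NaCl, 10% glycerol, 5 × SYPRO Orange and compound in DMSO. Plates were scanned from 25°C to 95°C at 0.05°C/s.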

LOC_OS01G60330-cb001 = tested on: LOC_OS01G60330-cb001
How it was run: as §1

LOC_OS01G60700-cb002 = tested on: LOC_OS01G60700-cb002
How it was run: as §1

LOC_OS01G63280-cb003 = tested on: LOC_OS01G63280-cb003
How it was run: as §1

LOC_OS01G67340-cb003 = tested on: LOC_OS01G67340-cb003
How it was run: as §1

LOC_OS01G70970-cb002 = tested on: LOC_OS01G70970-cb002
How it was run: as §1

LOC_OS02G07810-cb001 = tested on: LOC_OS02G07810-cb001
How it was run: as §1

LOC_OS02G08530-cb003 = tested on: LOC_OS02G08530-cb003
How it was run: as §1

LOC_OS02G14120-cb001 = tested on: LOC_OS02G14120-cb001
How it was run: as §1

LOC_OS02G17970-cb001 = tested on: LOC_OS02G17970-cb001
How it was run: as §1

LOC_OS02G45750-cb003 = tested on: LOC_OS02G45750-cb003
How it was run: as §1

LOC_OS02G54510-cb004 = tested on: LOC_OS02G54510-cb004
How it was run: as §1

LOC_OS03G04050-cb001 = tested on: LOC_OS03G04050-cb001
How it was run: as §1

LOC_OS03G12390-cb001 = tested on: LOC_OS03G12390-cb001
How it was run: as §1

LOC_OS03G27990-cb004 = tested on: LOC_OS03G27990-cb004
How it was run: as §1

LOC_OS03G50450-cb001 = tested on: LOC_OS03G50450-cb001
How it was run: as §1

LOC_OS03G50810-cb003 = tested on: LOC_OS03G50810-cb003
How it was run: as §1

LOC_OS04G35114-cb001 = tested on: LOC_OS04G35114-cb001
How it was run: as §1

LOC_OS04G38480-cb003 = tested on: T1, LOC_OS04G38480-cb003
T1 sequence (whole entry): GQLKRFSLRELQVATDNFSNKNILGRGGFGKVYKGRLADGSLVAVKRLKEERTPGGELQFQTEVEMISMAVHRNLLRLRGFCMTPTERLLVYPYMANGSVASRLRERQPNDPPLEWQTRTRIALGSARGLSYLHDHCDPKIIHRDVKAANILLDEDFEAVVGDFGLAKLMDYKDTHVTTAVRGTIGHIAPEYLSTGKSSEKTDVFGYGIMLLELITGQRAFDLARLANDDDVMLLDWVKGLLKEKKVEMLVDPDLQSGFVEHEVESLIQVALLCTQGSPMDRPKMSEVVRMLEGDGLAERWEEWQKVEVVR
How it was run: as §1

LOC_OS04G41100-cb001 = tested on: T2, LOC_OS04G41100-cb001
T2 sequence (whole entry): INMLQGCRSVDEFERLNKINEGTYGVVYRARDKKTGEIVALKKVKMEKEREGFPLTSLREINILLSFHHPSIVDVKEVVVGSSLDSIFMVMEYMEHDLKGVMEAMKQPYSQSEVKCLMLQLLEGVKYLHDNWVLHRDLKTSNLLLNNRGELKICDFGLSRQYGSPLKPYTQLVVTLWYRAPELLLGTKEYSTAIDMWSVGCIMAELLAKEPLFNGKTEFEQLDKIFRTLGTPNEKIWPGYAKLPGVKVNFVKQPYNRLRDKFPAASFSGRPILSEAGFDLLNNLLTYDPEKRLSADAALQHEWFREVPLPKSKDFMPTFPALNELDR
How it was run: as §1

Structure (SMILES)	thermal shift delta Tm (LOC_OS01G57100-cb003) [°C]	thermal shift delta Tm (LOC_OS01G60330-cb001) [°C]	thermal shift delta Tm (LOC_OS01G60700-cb002) [°C]	thermal shift delta Tm (LOC_OS01G63280-cb003) [°C]	thermal shift delta Tm (LOC_OS01G67340-cb003) [°C]	thermal shift delta Tm (LOC_OS01G70970-cb002) [°C]	thermal shift delta Tm (LOC_OS02G07810-cb001) [°C]	thermal shift delta Tm (LOC_OS02G08530-cb003) [°C]	thermal shift delta Tm (LOC_OS02G14120-cb001) [°C]	thermal shift delta Tm (LOC_OS02G17970-cb001) [°C]	thermal shift delta Tm (LOC_OS02G45750-cb003) [°C]	thermal shift delta Tm (LOC_OS02G54510-cb004) [°C]	thermal shift delta Tm (LOC_OS03G04050-cb001) [°C]	thermal shift delta Tm (LOC_OS03G12390-cb001) [°C]	thermal shift delta Tm (LOC_OS03G27990-cb004) [°C]	thermal shift delta Tm (LOC_OS03G50450-cb001) [°C]	thermal shift delta Tm (LOC_OS03G50810-cb003) [°C]	thermal shift delta Tm (LOC_OS04G35114-cb001) [°C]	thermal shift delta Tm (LOC_OS04G38480-cb003) [°C]	thermal shift delta Tm (LOC_OS04G41100-cb001) [°C]
CCn1c(N)c(C(=O)NC)c(=O)c2ccc(C#CC(C)(O)COC)nc21 (stereo not given)	0.95	1.02	1.1	0.41	0.38	1.97	0.99	1.25	1.34	0.48	1.5	-0.18	0.43	1.63	0.43	0.79	0.85	1.56	0.68	0.29
CNC(=O)c1cc(COc2nnc(Nc3ccc(Cl)cc3)c3ccoc23)ccn1 [Telatinib]	1.9	0.6	0.35	0.76	0.82	0.19	0.85	0.69	-0.19	1.35	0.27	0.15	0.24	-0.25	0.21	0.19	0.38	0.7	1.95	1.53
COc1cc2ncnc(Oc3ccc(CC(=O)Nc4cnn(C(C)C)c4)cc3)c2cc1OC	0.71	0.05	1.1	0.13	-0.21	0.47	0.52	0.53	0.06	0.84	0.54	0.74	0.53	0.37	0.19	0.01	0.5	2.1	1.49	0.32
Nc1ncc(-c2ccnc(Nc3ccncc3)n2)c(CC2CC2)n1	0.51	1.45	1.53	0.58	0.33	0.37	0.77	0.52	3.13	2.16	2.65	0.44	0.08	0.7	0.32	0.09	0.92	1.69	2.3	0.78
C[C@H](NC(=O)c1c(N)nn2cccnc12)c1cc2cccc(C#Cc3cnn(C)c3)c2c(=O)n1-c1ccccc1	1.25	0.23	-0.49	0	0.21	0.36	-0.71	0.78	0.56	0.54	1.18	0.33	0.47	-0.11	0.46	0.63	0.32	0.21	1.13	0.04
CCc1cnn2c(NCc3ccc[n+]([O-])c3)cc(N3CCCC[C@H]3CCO)nc12	1.62	1.64	0.78	0.34	-0.24	0.27	1.17	0.89	0.57	0.96	0.58	0.19	0.27	1.31	0.33	0.63	0.67	0.57	0.56	0.68
Cc1c(NC(=O)OC[C@@H]2COCCN2)cn2ncnc(Nc3ccc4c(cnn4Cc4cccc(F)c4)c3)c12	0.24	1.47	1.55	0.59	-0.1	0.39	0.88	0.86	0.51	0.42	0.67	0.27	0.42	0.69	0.14	0.45	0.15	1.04	1.85	0.82
Cc1ccc(Nc2nccc(N(C)c3ccc4c(C)n(C)nc4c3)n2)cc1S(N)(=O)=O [Pazopanib]	0.76	3.85	1.11	0.59	0.96	0.44	0.68	1.82	3.43	0.74	3.24	0.61	0.35	0.19	0.23	0.21	0.98	4.53	1.63	3.44
C[C@@H](N)[C@H]1CC[C@H](C(=O)Nc2ccncc2)CC1	0.49	1.12	1.12	0.48	0.04	0.52	0.9	0.85	0.71	0.32	0.42	-0.03	0.29	0.52	0.09	0.25	0.21	0.03	1.42	0.81
COc1cc2ncc(-c3ccccc3)nc2cc1OC [Tyrphostin AG 1296]	0.4	3.29	1.32	1.35	1.24	0.75	-0.01	1.3	2.29	0.27	4.58	-0.11	0.13	0.49	0.74	0.48	1.56	3.93	0.73	0.13
COCCNCc1ccc(-c2cc3nccc(Oc4ccc(NC(=O)C5(C(=O)Nc6ccc(F)cc6)CC5)cc4F)c3s2)nc1 [Sitravatinib (MGCD516)]	0.24	1.12	-0.27	1.87	7.72	5.29	0.47	2.12	7.48	1.18	6.42	1.08	0.75	0.75	1.06	0.57	3.13	6.52	3.71	3.13
CCCCNc1ncc(C(=O)NCc2ccc(-n3ccnc3)cc2)c(NC2CCC(O)CC2)n1 (stereo not given)	2	9.72	1.49	0.72	10.2	4.54	0.76	4.03	7.7	1.08	12.4	0.46	0.27	2.82	5.72	1.85	4.77	9.02	2.91	0.89
